# Laboratory results: article PMC7819943, “Rice protein-binding microarrays: a tool to detect cis-acting elements near promoter regions in rice”
# Over roughly 35,000 sequences, “fluorescence intensity (a.u.)” has its median near 10,000; the highest 2% begin near 52,000. The entries come from a sample that favours the highest values as a whole.
# Molecular target: T1, OsWOX13 (Oryza sativa, UniProt Q5QMM3 1-267)
# T1 sequence: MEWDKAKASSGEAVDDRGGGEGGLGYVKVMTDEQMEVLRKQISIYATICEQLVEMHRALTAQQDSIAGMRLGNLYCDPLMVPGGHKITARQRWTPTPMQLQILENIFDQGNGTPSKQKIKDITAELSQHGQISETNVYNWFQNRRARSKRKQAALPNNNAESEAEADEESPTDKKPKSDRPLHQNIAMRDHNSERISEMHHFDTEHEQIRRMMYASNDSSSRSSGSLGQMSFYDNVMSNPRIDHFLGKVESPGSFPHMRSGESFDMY
# Assay: protein-binding microarray (RPBM); PBS, 2% BSA, 51.3 ng/ul salmon testes DNA, 50 uM zinc acetate, 200 nM TF, 25 C, 1 h; high values mean tight binding
# Settings: protein: recombinant; tags: N-terminal polyhistidine and DsRed monomer fusion (pET32a); label: CyDye5-dUTP incorporated in the synthesized complementary strand; 3' TTTTT single-stranded linker to array surface; dsDNA, one strand shown
# Procedure, shortened: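 Binding signal here means per-feature fluorescence intensity in arbitrary units. The values were read on an Axon 4000B scanner after a custom Agilent array, double-stranded by primer extension with Cy5-dUTP, was incubated with 200 nM protein at 25 °C for 1 h in PBS with 2% BSA, salmon testes DNA and 50 µM zinc acetate, then washed. The proteins were transcription factors with an N-terminal polyhistidine tag and DsRed, expressed in E. coli BL21-CodonPlus and purified on Ni–NTA.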
row,Sequence,binding signal
1,GCAGATTAGTTGTGGCAAACATTCTCTTGTGTGCAGCACTCGGAGTCACCTAGTGCAG,3650 fluorescence intensity (a.u.)
2,ACCATTAATAGATTGAGAGCGAATGAATTGGTGCCACGTGCGGAGTCACCTAGTGCAG,55000 fluorescence intensity (a.u.)
3,TTCGTAAATTTGATCGAATTTGGCTTTTAGACGCTGGACACGGAGTCACCTAGTGCAG,19200 fluorescence intensity (a.u.)
4,TTAATTGATTCCATGAAGGTATAATGATACTTTTATGGTACGGAGTCACCTAGTGCAG,65000 fluorescence intensity (a.u.)
5,TAGATAAATTACCCTAAAATCCTGTAAAACTTCTGCATTTCGGAGTCACCTAGTGCAG,3350 fluorescence intensity (a.u.)
6,TCTGATTTAACTGCATTGCATTTGTGTCATTGACATGTGGCGGAGTCACCTAGTGCAG,42600 fluorescence intensity (a.u.)
7,GCGTAATAGTAATAATTGATTAATGGTGACACGAGAAGGACGGAGTCACCTAGTGCAG,46600 fluorescence intensity (a.u.)
8,GATAGATAGATAGATACATACACACAAACATAAGTAGCTACGGAGTCACCTAGTGCAG,19100 fluorescence intensity (a.u.)
9,CTAATTTTATGGTTAATGGACACGATTTAATCTAGACTCTCGGAGTCACCTAGTGCAG,13800 fluorescence intensity (a.u.)
10,TTGTAAATTACCTGCAAGGAAGAATTAACCAAGATGTCTTCGGAGTCACCTAGTGCAG,5040 fluorescence intensity (a.u.)
11,GTCTTAATTGAATGCATCAATTATACTTTTGCAGGAGTTTCGGAGTCACCTAGTGCAG,64900 fluorescence intensity (a.u.)
12,GCAATCTTTCATTATCATAATTGGTCGTAGCTTTAATTACCGGAGTCACCTAGTGCAG,8430 fluorescence intensity (a.u.)
13,AGACTATTTACAAAACTAATTACATAAATGAAAGCTAACTCGGAGTCACCTAGTGCAG,5260 fluorescence intensity (a.u.)
14,TTTAATTAATCACGCGCTAATAGACTGCTCCGTTTTCCGTCGGAGTCACCTAGTGCAG,55800 fluorescence intensity (a.u.)
15,ATGAATTAGATTAGATGTATATTTGAGGGAGTTAAAGTGGCGGAGTCACCTAGTGCAG,20800 fluorescence intensity (a.u.)
16,CACCTGACTGATTGGATTGGTATCGATCCAAGCCTATCAGCGGAGTCACCTAGTGCAG,57100 fluorescence intensity (a.u.)
17,ATTAAATTTGGGCTAACTGGCCTCCACACATCCCATATAACGGAGTCACCTAGTGCAG,11000 fluorescence intensity (a.u.)
18,CATGATTGCTCATCTTTGTATTAAAAGAAATAATTTATGTCGGAGTCACCTAGTGCAG,53500 fluorescence intensity (a.u.)
19,CTTAACTTTAAATATATAATTTTATAATAATTTTACGTTGCGGAGTCACCTAGTGCAG,17500 fluorescence intensity (a.u.)
20,TGTCCACTGAAATTGATTGGAGATCGATGTGATGGTCAAGCGGAGTCACCTAGTGCAG,40200 fluorescence intensity (a.u.)
21,CATGATTTTACTTTCTTTTCAGGTCTTAGGAGTGAGCTTCCGGAGTCACCTAGTGCAG,9930 fluorescence intensity (a.u.)
22,ACTTGTTGAAAATTGATTGCTTTGTTGTTGTAGTGTTTACCGGAGTCACCTAGTGCAG,23600 fluorescence intensity (a.u.)
23,GGAGTGATTAAATTAGTTAATTAGTTAATAATCCCATTGACGGAGTCACCTAGTGCAG,56800 fluorescence intensity (a.u.)

row,Sequence,binding signal
1,ATAATCCCTTGCGATTTATATTGAATTAATAGTTCTTGTTCGGAGTCACCTAGTGCAG,65000 fluorescence intensity (a.u.)
2,ACCCAGGCTTTGATTGCGATGATAAACCGAGCTCGCAGCACGGAGTCACCTAGTGCAG,13800 fluorescence intensity (a.u.)
3,GGGTTTCAATCATTTAGGTGGACGTCCACTCATTTATTGCCGGAGTCACCTAGTGCAG,16200 fluorescence intensity (a.u.)
4,AGTTCCCTCTAATTATAATTATAATGTCCTTGGTTTAGGACGGAGTCACCTAGTGCAG,16200 fluorescence intensity (a.u.)
5,CCAAATTTAATTTTACCTATTTTAAATGTGGCGATATATCCGGAGTCACCTAGTGCAG,17900 fluorescence intensity (a.u.)
6,ATCCGATTAATTAATTTGATTTAATGTAATGTAATTAGGGCGGAGTCACCTAGTGCAG,64600 fluorescence intensity (a.u.)
7,ATCCTTTTCTCCTTTTCTCGCAAAATCTCCAAAACCGCTTCGGAGTCACCTAGTGCAG,65500 fluorescence intensity (a.u.)
8,CTCCTTAATTTACTTATTTGTCTTTAATTGGTTCTCGCACCGGAGTCACCTAGTGCAG,33700 fluorescence intensity (a.u.)
9,CCTCCTGTTAACTCGTATCACCTCCCTCCCTCACTGAACCCGGAGTCACCTAGTGCAG,7850 fluorescence intensity (a.u.)
10,TCTAATGATGATTGTAAGCCGTACAATTTACTAAAAGATACGGAGTCACCTAGTGCAG,15000 fluorescence intensity (a.u.)
11,CCACCTGTGATTGAAAACAATTACTTTTGAACATGCGCAGCGGAGTCACCTAGTGCAG,55200 fluorescence intensity (a.u.)
12,GGTCCAATCAACATGAATAACAAAACAAAGGAAATGGATTCGGAGTCACCTAGTGCAG,17100 fluorescence intensity (a.u.)
13,TTTCAAATCTCAAATTGAAAGTTTTCAAAATTTTCAAATCCGGAGTCACCTAGTGCAG,3760 fluorescence intensity (a.u.)
14,ATACTAATTACTTAATTAGTGACCAGTGATCACTTGTGTGCGGAGTCACCTAGTGCAG,45800 fluorescence intensity (a.u.)
15,GTGGCATTTAGGTAATTAATTTAGTTTTATTTGTTACCTGCGGAGTCACCTAGTGCAG,10200 fluorescence intensity (a.u.)
16,GTAAACTGCAATCAATCAGCCATTAAAATCTCATGCTCTGCGGAGTCACCTAGTGCAG,60000 fluorescence intensity (a.u.)
17,CTCAGCCTGATTAATCGGAGATAATGAGTCTACGAATTTGCGGAGTCACCTAGTGCAG,9790 fluorescence intensity (a.u.)
18,TCTAATGATAAATCATTTATCACTAATTGTAAGAGTGGTACGGAGTCACCTAGTGCAG,53400 fluorescence intensity (a.u.)
19,TTAAAATTATTTTATAATTAATATTTATTATTATTATTAGCGGAGTCACCTAGTGCAG,12400 fluorescence intensity (a.u.)
20,AATTAGTAAATACTTAATTAATCATGAGAAAATGTATTGCCGGAGTCACCTAGTGCAG,3350 fluorescence intensity (a.u.)
21,AAATTAATTAATACAATATATTCCTGCATGCCCTGTATAACGGAGTCACCTAGTGCAG,23800 fluorescence intensity (a.u.)
22,GAGTAATATTCAACATTTTGATTAGAGGTTAACCGGTGTACGGAGTCACCTAGTGCAG,5370 fluorescence intensity (a.u.)
23,AATAATAATTAATTATAGTAATTAATCATTAATTTTGTACCGGAGTCACCTAGTGCAG,64100 fluorescence intensity (a.u.)
